# Measurements from PubChem BioAssay.
# Unmarked numbers belong to inactive results. For some of these results: Measured potencies and affinities stand elsewhere. The list shows a part of the results. The source made the active and inactive calls.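 The calls were made as follows, unless noted: active = calcium signal rise above buffer-control mean plus 5 SD in both duplicates, and also a hit in the primary screen; inactive = the rest.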
# Assays:
# [1] = system: TRPC4 beta (transient receptor potential cation channel C4), mouse; test: activators of mouse TRPC4 channel, confirmation, cell-based, Fluo4 calcium, HEK293 TRPC4beta/mu-opioid, duplicates, 10 µM (AID 2426;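 active = fluorescence ratio normalized to control raised more than 50% in primary screen plus both repeat runs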); conditions: Fluo4 calcium fluorescence, at 10 µM; active compounds read high
# [2] = system: transient receptor potential cation channel C4 beta (TRPC4), mouse; test: activators of mouse TRPC4 channel, confirmation, cell-based, second round, Fluo4, HEK293 TRPC4beta/mu-opioid, 1 µM (AID 2461;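 active = primary screen active and over 50% activation in each of two duplicate runs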); conditions: Fluo4 calcium fluorescence, at 1 µM; active compounds read high
# [3] = system: TRPC4 (transient receptor potential cation channel C4 beta), mouse; test: positive allosteric modulators of mouse TRPC4, confirmation, cell-based, second round, Fluo-4, HEK293 TRPC4beta/mu-opioid, 1 µM (AID 2554;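 active = primary screen hit whose fluorescence ratio, in both repeats, exceeds the weak agonist control mean by 3 SD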); conditions: DAMGO EC20, Fluo-4 calcium flux, at 1 µM; active compounds read high
# [4] = system: TRPC4 beta (transient receptor potential cation channel C4), mouse; test: positive allosteric modulators of mouse TRPC4, confirmation, cell-based, Fluo-4, HEK293 TRPC4beta/mu-opioid (AID 2555;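 active = primary screen hit whose calcium fluorescence ratio, in both repeats, exceeds the weak agonist control mean by 3 SD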); conditions: DAMGO EC20, Fluo-4 calcium flux, at 10 µM; active compounds read high
# [5] = molecular target: Short transient receptor potential channel 4 (Mus musculus) (UniProt Q9QUQ5); test: inhibitors of mouse TRPC4 channel, confirmation, cell-based, Fluo4, HEK293 TRPC4beta/mu-opioid (AID 2636;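 active = calcium signal cut by more than 3 SD below the full-agonist control yet still positive, in both repeats and the earlier primary screen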); conditions: DAMGO, Fluo4 calcium flux, at 10 µM; active compounds read high
# Chain of Short transient receptor potential channel 4 (Mus musculus) (Q9QUQ5 whole entry, looked up): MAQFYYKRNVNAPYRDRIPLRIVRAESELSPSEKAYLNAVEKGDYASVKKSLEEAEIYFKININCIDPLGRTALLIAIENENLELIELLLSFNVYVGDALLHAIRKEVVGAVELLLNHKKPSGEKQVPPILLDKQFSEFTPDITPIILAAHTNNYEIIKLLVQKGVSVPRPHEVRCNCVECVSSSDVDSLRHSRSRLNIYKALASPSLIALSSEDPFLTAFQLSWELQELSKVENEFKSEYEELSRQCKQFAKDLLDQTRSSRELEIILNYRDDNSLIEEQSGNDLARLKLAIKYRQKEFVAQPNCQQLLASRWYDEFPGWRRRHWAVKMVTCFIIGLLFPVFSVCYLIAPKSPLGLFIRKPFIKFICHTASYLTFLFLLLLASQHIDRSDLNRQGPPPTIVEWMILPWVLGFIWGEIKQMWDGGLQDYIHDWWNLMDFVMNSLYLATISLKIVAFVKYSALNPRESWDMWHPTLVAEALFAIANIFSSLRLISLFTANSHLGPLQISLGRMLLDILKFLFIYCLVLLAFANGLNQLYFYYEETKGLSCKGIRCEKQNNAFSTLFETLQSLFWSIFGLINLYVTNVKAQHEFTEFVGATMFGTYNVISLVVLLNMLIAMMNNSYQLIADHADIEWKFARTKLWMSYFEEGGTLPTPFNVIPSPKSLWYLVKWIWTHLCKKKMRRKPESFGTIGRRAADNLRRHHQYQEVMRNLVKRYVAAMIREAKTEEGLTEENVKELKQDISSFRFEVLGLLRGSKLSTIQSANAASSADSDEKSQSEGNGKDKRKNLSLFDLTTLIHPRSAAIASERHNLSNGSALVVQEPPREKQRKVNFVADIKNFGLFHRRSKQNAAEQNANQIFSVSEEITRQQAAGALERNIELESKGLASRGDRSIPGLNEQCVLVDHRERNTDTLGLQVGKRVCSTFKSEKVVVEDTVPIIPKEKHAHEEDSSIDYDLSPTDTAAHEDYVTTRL
# [6] = molecular target: Short transient receptor potential channel 4 (Mus musculus) (UniProt Q9QUQ5); test: inhibitors of mouse TRPC4 channel, confirmation, cell-based, second round, Fluo4, HEK293 TRPC4beta/mu-opioid, 1 µM (AID 2637;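 active = calcium signal ratio cut to more than 3 SD under the fully stimulated control mean yet still positive, in both repeats and the primary screen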); conditions: Fluo4 calcium flux, DAMGO, at 1 µM; active compounds read high
# [7] = molecular target: Short transient receptor potential channel 4 (Mus musculus) (UniProt Q9QUQ5); test: mouse TRPC4 channel activators, dose response, cell-based, HEK293 TRPC4/mu-opioid, Fluo-4 calcium (AID 434937;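 active = primary screen activator hit with a dose response curve and TRPC4 channel activation at any tested dose; inactive = no activation, no dose response, or not a primary hit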)
# [8] = molecular target: Short transient receptor potential channel 4 (Mus musculus) (UniProt Q9QUQ5); test: TRPC4 positive allosteric modulators, dose response, cell-based, HEK293 TRPC4/mu-opioid, Fluo-4 calcium, EC20 DAMGO (AID 434941;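 active = earlier screen potentiator hit that boosts the TRPC4 ion channel at some dose, with a dose response; inactive = no potentiation, no dose response, or not a prior hit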;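 also: calcium entry triggered by an EC20 dose of DAMGO at the co-expressed mu-opioid receptor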)
# [9] = molecular target: Short transient receptor potential channel 4 (Mus musculus) (UniProt Q9QUQ5); test: mouse TRPC4 channel inhibitors, dose response, cell-based, HEK293 TRPC4/mu-opioid, Fluo-4 calcium (AID 434942;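 active = primary screen inhibitor hit that blocks the TRPC4 channel at some tested dose, yielding a dose curve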)
# [10] = molecular target: Short transient receptor potential channel 6 (Mus musculus) (UniProt Q61143); test: inhibition of mouse TRPC6 channel, confirmation, selectivity assay for TRPC4 inhibitor project, cell-based, HEK293, membrane potential dye, duplicate (AID 434948;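 active = active in primary screen and both duplicates, each dropping signal beyond three positive-control SD with fluorescence still positive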); conditions: HEK293 TRPC6, membrane potential dye fluorescence, at 10 µM, stimulated with maximal-effect acetylcholine; active compounds read high
# Chain of Short transient receptor potential channel 6 (Mus musculus) (Q61143 whole entry, looked up): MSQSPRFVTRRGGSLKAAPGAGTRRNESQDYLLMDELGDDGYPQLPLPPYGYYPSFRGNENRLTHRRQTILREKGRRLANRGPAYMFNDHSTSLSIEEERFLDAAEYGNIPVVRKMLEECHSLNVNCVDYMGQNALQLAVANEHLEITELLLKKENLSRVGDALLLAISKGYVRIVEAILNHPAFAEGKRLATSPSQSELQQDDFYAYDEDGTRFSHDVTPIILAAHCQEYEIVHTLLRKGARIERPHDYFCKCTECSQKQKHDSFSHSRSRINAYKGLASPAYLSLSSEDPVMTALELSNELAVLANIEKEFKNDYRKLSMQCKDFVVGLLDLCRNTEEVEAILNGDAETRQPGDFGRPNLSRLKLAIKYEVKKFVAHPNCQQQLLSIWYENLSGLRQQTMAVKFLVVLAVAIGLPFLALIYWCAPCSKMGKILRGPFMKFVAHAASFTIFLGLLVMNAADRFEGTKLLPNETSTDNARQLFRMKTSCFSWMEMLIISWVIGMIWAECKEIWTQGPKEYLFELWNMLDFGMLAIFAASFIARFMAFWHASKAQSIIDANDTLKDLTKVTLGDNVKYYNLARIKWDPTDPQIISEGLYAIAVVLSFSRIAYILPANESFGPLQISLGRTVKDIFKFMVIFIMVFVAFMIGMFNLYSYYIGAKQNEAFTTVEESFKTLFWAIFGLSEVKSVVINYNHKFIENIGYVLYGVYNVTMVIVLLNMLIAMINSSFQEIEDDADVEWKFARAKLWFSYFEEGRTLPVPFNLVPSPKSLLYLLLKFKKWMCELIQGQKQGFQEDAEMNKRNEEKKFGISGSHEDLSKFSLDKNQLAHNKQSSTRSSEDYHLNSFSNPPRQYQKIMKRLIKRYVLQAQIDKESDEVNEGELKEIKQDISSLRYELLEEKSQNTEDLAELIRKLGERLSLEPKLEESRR
# [11] = molecular target: Short transient receptor potential channel 6 (Mus musculus) (UniProt Q61143); test: activation of mouse TRPC6 channel, confirmation, selectivity assay for TRPC4 activator project, cell-based, HEK293, membrane potential dye, duplicate (AID 434950;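 active = membrane potential signal rise above negative control mean plus 3 SD in both duplicates, also active in the earlier TRPC4 screen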); conditions: HEK293 TRPC6, membrane potential fluorescence, at 10 µM; active compounds read high
# [12] = molecular target: Short transient receptor potential channel 6 (Mus musculus) (UniProt Q61143); test: TRPC6 potentiation by TRPC4 potentiator hits, confirmation, selectivity assay for TRPC4 potentiator project, HEK293 cells, membrane potential dye, duplicate (AID 434952;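 active = compound raising the membrane signal above positive-control mean plus 3 SD in both repeats, and a primary screen hit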); conditions: HEK293 TRPC6, membrane potential dye fluorescence, at 10 µM, maximal acetylcholine added after compound; active compounds read high
# [13] = molecular target: Short transient receptor potential channel 4 (Mus musculus) (UniProt Q9QUQ5); test: calcium flux activators in TRPC4/5HT1a cells, counter-screen for TRPC4 activator project, cell-based, second counter screen, HEK293 TRPC4/5HT1a, Fluo-4 (AID 434977); conditions: Fluo-4 calcium flux, at 10 µM; active compounds read high
# [14] = calcium flux inhibitors in TRPC4/5HT1a cells, confirmation, counter-screen for TRPC4 inhibitor project, cell-based, second counter screen, HEK293 TRPC4/5HT1a, Fluo-4 (AID 434978;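 active = primary screen active whose calcium signal fell more than 3 SD beyond the full-serotonin control mean in both duplicate plates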;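 also: serotonin given first at submaximal then at maximal dose after compound preincubation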); conditions: Fluo-4 calcium flux, at 10 µM, serotonin added to trigger calcium flux; active compounds read high
# [15] = system: TRPC4 (mouse), co-expressed with 5HT1a in HEK293; test: calcium flux potentiators in TRPC4/5HT1a cells, confirmation, counter-screen for TRPC4 potentiator project, cell-based, second counter screen, HEK293 TRPC4/5HT1a, Fluo-4 (AID 434979;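 active = signal rise over 3 SD above mean of control wells given weak agonist, in both repeats and first screen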); conditions: Fluo-4 calcium flux, at 10 µM, serotonin added at its EC20 dose; active compounds read high
# [16] = calcium flux activation in mu-opioid HEK293 cells, confirmation, counter-screen for TRPC4 activator project, cell-based, HEK293 mu-opioid receptor line (AID 449723;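 active = hit in primary screen, with calcium signal over 5 SD above buffer well mean in both duplicates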;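 also: counter screen cells carry the mu-opioid receptor alone and lack TRPC4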); conditions: Fluo-4 calcium fluorescence, at 10 µM; active compounds read high
# [17] = calcium flux enhancement in mu-opioid HEK293 cells, confirmation, counter-screen for TRPC4 allosteric potentiator project, cell-based, HEK293 mu-opioid receptor line (AID 449724;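 active = calcium signal rise more than 3 SD above the low-dose agonist control mean, in both duplicate plates and the primary screen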); conditions: Fluo-4 calcium flux, at 10 µM, compound added before EC20 DAMGO stimulus; active compounds read high
# [18] = nonspecific thallium flux increase in parental CHO-K1, confirmation, counter-screen for KCNQ2 potentiator project, cell-based, FluxOR thallium flux, duplicate (AID 2282;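 active = signal rise of at least 3 SD above the untreated control mean, in both duplicate wells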;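 also: counter screen of KCNQ2 potentiator hits so any rise reflects channel-independent effects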); conditions: parental CHO-K1 cells, FluxOR thallium flux fluorescence; at 10 µM; active compounds read high; zero = vehicle mean+3SD, 100% = vehicle-minus-blank window
# [19] = molecular target: Potassium voltage-gated channel subfamily KQT member 1 (Homo sapiens) (UniProt P51787); test: human KCNQ1 channel potentiation off-target, confirmation, selectivity assay for KCNQ2 potentiator project, cell-based, CHO, FluxOR thallium flux (AID 2283;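 active = fluorescence ratio rise of at least 3 SD of vehicle wells above their mean, in both replicate wells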;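 also: 0% = vehicle mean plus 3 SD and 100% = vehicle minus unstimulated blank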); conditions: CHO KCNQ1 stable, FluxOR thallium flux fluorescence; at 10 µM; active compounds read high; beyond 3SD, as % of vehicle-control signal
# Chain of Potassium voltage-gated channel subfamily KQT member 1 (Homo sapiens) (P51787 whole entry, looked up): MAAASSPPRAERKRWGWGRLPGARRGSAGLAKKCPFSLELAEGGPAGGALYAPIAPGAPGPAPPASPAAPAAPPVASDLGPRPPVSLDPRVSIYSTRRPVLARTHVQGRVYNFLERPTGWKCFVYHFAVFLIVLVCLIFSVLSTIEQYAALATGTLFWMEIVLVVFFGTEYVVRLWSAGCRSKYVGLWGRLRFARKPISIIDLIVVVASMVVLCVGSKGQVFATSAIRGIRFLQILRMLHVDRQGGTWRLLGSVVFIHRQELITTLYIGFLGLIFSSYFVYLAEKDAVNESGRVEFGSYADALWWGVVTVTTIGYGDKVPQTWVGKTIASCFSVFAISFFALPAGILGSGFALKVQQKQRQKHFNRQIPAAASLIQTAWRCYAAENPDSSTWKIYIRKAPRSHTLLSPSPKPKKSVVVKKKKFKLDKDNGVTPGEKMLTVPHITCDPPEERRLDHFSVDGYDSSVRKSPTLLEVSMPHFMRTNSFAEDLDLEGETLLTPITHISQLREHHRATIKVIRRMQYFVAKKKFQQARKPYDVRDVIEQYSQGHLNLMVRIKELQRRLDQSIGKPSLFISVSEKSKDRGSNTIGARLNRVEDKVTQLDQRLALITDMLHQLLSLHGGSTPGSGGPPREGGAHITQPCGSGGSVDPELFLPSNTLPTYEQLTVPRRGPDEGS
# [20] = molecular target: Potassium voltage-gated channel subfamily KQT member 2 (Rattus norvegicus) (UniProt O88943); test: rat KCNQ2 channel potentiators, confirmation, cell-based, CHO, FluxOR thallium flux, duplicate (AID 2287;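 active = fluorescence ratio rising 3 SD or more over the vehicle control mean in both replicates, plus primary screen hit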;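 also: peak minus minimum thallium fluorescence divided by baseline after K/Tl stimulus; 0% = vehicle mean plus 3 SD and 100% = vehicle minus unstimulated blank difference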); conditions: CHO-KCNQ2 cells, FluxOR thallium flux fluorescence; at 10 µM; active compounds read high
# Chain of Potassium voltage-gated channel subfamily KQT member 2 (Rattus norvegicus) (O88943 whole entry, looked up): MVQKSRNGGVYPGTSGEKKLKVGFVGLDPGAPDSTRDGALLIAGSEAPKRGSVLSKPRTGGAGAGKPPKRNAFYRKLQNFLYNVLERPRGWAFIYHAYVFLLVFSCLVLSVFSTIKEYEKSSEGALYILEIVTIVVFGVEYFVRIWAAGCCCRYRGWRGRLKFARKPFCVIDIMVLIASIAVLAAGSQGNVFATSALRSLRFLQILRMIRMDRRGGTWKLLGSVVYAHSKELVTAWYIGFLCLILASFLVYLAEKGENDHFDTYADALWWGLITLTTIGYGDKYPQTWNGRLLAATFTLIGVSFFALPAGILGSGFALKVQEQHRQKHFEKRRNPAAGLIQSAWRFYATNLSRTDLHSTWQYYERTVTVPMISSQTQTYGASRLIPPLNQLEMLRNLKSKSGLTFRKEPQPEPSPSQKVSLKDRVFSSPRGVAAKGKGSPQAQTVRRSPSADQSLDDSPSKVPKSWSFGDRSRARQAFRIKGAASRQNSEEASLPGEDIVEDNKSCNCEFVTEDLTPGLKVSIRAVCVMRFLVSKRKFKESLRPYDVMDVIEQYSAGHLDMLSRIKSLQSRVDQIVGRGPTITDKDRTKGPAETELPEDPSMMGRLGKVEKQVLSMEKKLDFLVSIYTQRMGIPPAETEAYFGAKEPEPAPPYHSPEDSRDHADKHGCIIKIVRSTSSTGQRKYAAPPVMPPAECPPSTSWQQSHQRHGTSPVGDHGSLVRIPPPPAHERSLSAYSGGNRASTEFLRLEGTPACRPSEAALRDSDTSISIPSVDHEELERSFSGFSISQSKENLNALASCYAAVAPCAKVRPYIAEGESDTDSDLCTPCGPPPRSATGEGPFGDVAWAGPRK
smiles,measurement,setting,value
CC(C)c1nc2ccc(Br)cn2c1NC1CCCC1,outcome,[1],inactive
same,outcome,[2],inactive
same,outcome,[3],inactive
same,outcome,[4],inactive
same,outcome,[5],inactive
same,outcome,[6],inactive
same,outcome,[7],inactive
same,outcome,[8],inactive
same,outcome,[9],inactive
same,outcome,[10],inactive
same,outcome,[11],inactive
same,outcome,[12],inactive
same,outcome,[13],inactive
same,outcome,[14],inactive
same,outcome,[15],inactive
same,outcome,[16],inactive
same,outcome,[17],inactive
Cc1cc(C(=O)OCC(=O)Nc2ccc(F)c(F)c2)c(C)o1,activity increase over 3SD of controls,[18],-17.5%
same,activation over 3SD threshold,[19],-23.1%
same,"potentiation, less the hit threshold",[20],17.6% (active)
Cc1[nH]nc(Nc2ccccc2)c1[N+](=O)[O-],outcome,[1],inactive
same,outcome,[2],inactive
same,outcome,[3],inactive
same,outcome,[4],inactive
same,outcome,[5],inactive
same,outcome,[6],inactive
same,outcome,[7],inactive
same,outcome,[8],inactive
same,outcome,[9],inactive
same,outcome,[10],inactive
same,outcome,[11],inactive
same,outcome,[12],inactive
same,outcome,[13],inactive
same,outcome,[14],inactive
same,potentiation,[15],20.8% (active)
same,outcome,[16],inactive
same,outcome,[17],inactive
Cn1c(=O)c2c(nc(CN3CCc4ccccc4C3)n2Cc2ccc(F)cc2)n(C)c1=O,outcome,[1],inactive
same,outcome,[2],inactive
same,outcome,[3],inactive
same,outcome,[4],inactive
same,outcome,[5],inactive
same,outcome,[6],inactive
same,outcome,[7],inactive
same,outcome,[8],inactive
same,outcome,[9],inactive
same,outcome,[10],inactive
same,outcome,[11],inactive
same,outcome,[12],inactive
same,outcome,[13],inactive
same,outcome,[14],inactive
same,potentiation,[15],59.5% (active)
same,outcome,[16],inactive
same,outcome,[17],inactive
O=C(Nc1ccc([N+](=O)[O-])cn1)C1CCCCC1,outcome,[1],inactive
same,outcome,[2],inactive
same,outcome,[3],inactive
same,outcome,[4],inactive
same,outcome,[5],inactive
same,outcome,[6],inactive
same,outcome,[7],inactive
same,outcome,[8],inactive
same,outcome,[9],inactive
same,outcome,[10],inactive
same,outcome,[11],inactive
same,outcome,[12],inactive
same,outcome,[13],inactive
same,outcome,[14],inactive
same,outcome,[15],inactive
same,outcome,[16],inactive
same,outcome,[17],inactive
CCOc1cc2[nH]c(=S)n(C3CC3)c(=O)c2cc1OCC,outcome,[1],inactive
same,outcome,[2],inactive
same,outcome,[3],inactive
same,outcome,[4],inactive
same,outcome,[5],inactive
same,outcome,[6],inactive
same,outcome,[7],inactive
same,outcome,[8],inactive
same,outcome,[9],inactive
same,outcome,[10],inactive
same,outcome,[11],inactive
same,outcome,[12],inactive
same,outcome,[13],inactive
same,outcome,[14],inactive
same,outcome,[15],inactive
same,outcome,[16],inactive
same,outcome,[17],inactive
CCN1CCN(CCC(=O)Nc2ccccc2OC)CC1,outcome,[1],inactive
same,outcome,[2],inactive
same,outcome,[3],inactive
same,potentiation,[4],11% (active)
same,outcome,[5],inactive
same,outcome,[6],inactive
same,outcome,[7],inactive
same,outcome,[8],inactive
same,outcome,[9],inactive
same,outcome,[10],inactive
same,outcome,[11],inactive
same,outcome,[12],inactive
same,outcome,[13],inactive
same,outcome,[14],inactive
same,potentiation,[15],17.3% (active)
same,outcome,[16],inactive
same,outcome,[17],inactive
CCn1c(NCc2ccco2)nc2ccccc21,outcome,[1],inactive
same,outcome,[2],inactive
same,outcome,[3],inactive
same,potentiation,[4],8% (active)
same,outcome,[5],inactive
same,outcome,[6],inactive
same,outcome,[7],inactive
same,outcome,[8],inactive
same,outcome,[9],inactive
same,outcome,[10],inactive
same,outcome,[11],inactive
same,outcome,[12],inactive
same,outcome,[13],inactive
same,outcome,[14],inactive
same,potentiation,[15],12.3% (active)
same,outcome,[16],inactive
same,outcome,[17],inactive
CCCN1CCC(NC(=O)Cc2cccc(C)c2)CC1,outcome,[1],inactive
same,outcome,[2],inactive
same,outcome,[3],inactive
same,outcome,[4],inactive
same,outcome,[5],inactive
same,outcome,[6],inactive
same,outcome,[7],inactive
same,outcome,[8],inactive
same,outcome,[9],inactive
same,outcome,[10],inactive
same,outcome,[11],inactive
same,outcome,[12],inactive
same,outcome,[13],inactive
same,outcome,[14],inactive
same,outcome,[15],inactive
same,outcome,[16],inactive
same,outcome,[17],inactive
CCOC(=O)C1C(=O)C=C(c2ccc(C)cc2)CC1c1cccc([N+](=O)[O-])c1 (stereo unspecified),outcome,[1],inactive
same,outcome,[2],inactive
same,outcome,[3],inactive
same,potentiation,[4],46% (active)
same,outcome,[5],inactive
same,outcome,[6],inactive
same,outcome,[7],inactive
same,outcome,[8],inactive
same,outcome,[9],inactive
same,outcome,[10],inactive
same,outcome,[11],inactive
same,outcome,[12],inactive
same,outcome,[13],inactive
same,outcome,[14],inactive
same,potentiation,[15],38.9% (active)
same,outcome,[16],inactive
same,outcome,[17],inactive
CCCCN(C(=O)c1cccc2c(=O)c(C)c(-c3ccccc3)oc12)c1ccccc1,outcome,[1],inactive
same,outcome,[2],inactive
same,outcome,[3],inactive
same,potentiation,[4],15% (active)
same,outcome,[5],inactive
same,outcome,[6],inactive
same,outcome,[7],inactive
same,outcome,[8],inactive
same,outcome,[9],inactive
same,outcome,[10],inactive
same,outcome,[11],inactive
same,outcome,[12],inactive
same,outcome,[13],inactive
same,outcome,[14],inactive
same,potentiation,[15],12.4% (active)
same,outcome,[16],inactive
same,outcome,[17],inactive
Fc1ccc(Nc2ncnc3sc4c(c23)CCC4)cc1,outcome,[1],inactive
same,outcome,[2],inactive
same,potentiation,[3],22% (active)
same,outcome,[4],inactive
same,outcome,[5],inactive
same,outcome,[6],inactive
same,outcome,[7],inactive
same,outcome,[8],inactive
same,outcome,[9],inactive
same,outcome,[10],inactive
same,outcome,[11],inactive
same,outcome,[12],inactive
same,outcome,[13],inactive
same,outcome,[14],inactive
same,potentiation,[15],50% (active)
same,outcome,[16],inactive
same,outcome,[17],inactive
CC(=O)Cn1ncc(N2CCOCC2)cc1=O,outcome,[1],inactive
same,outcome,[2],inactive
same,outcome,[3],inactive
same,outcome,[4],inactive
same,outcome,[5],inactive
same,outcome,[6],inactive
same,outcome,[7],inactive
same,outcome,[8],inactive
same,outcome,[9],inactive
same,outcome,[10],inactive
same,outcome,[11],inactive
same,outcome,[12],inactive
same,outcome,[13],inactive
same,outcome,[14],inactive
same,outcome,[15],inactive
same,outcome,[16],inactive
same,outcome,[17],inactive
COc1ccc(OCCN(C)Cc2c(O)ccc3ccccc23)cc1,outcome,[1],inactive
same,outcome,[2],inactive
same,outcome,[3],inactive
same,outcome,[4],inactive
same,outcome,[5],inactive
same,outcome,[6],inactive
same,outcome,[7],inactive
same,outcome,[8],inactive
same,outcome,[9],inactive
same,outcome,[10],inactive
same,outcome,[11],inactive
same,outcome,[12],inactive
same,outcome,[13],inactive
same,outcome,[14],inactive
same,outcome,[15],inactive
same,outcome,[16],inactive
same,outcome,[17],inactive
CCOC(=O)c1cnc2ccc(Cl)cc2c1NCCN(C)C,outcome,[1],inactive
same,outcome,[2],inactive
same,outcome,[3],inactive
same,outcome,[4],inactive
same,outcome,[5],inactive
same,outcome,[6],inactive
same,outcome,[7],inactive
same,outcome,[8],inactive
same,outcome,[9],inactive
same,outcome,[10],inactive
same,outcome,[11],inactive
same,outcome,[12],inactive
same,outcome,[13],inactive
same,outcome,[14],inactive
same,outcome,[15],inactive
same,outcome,[16],inactive
same,outcome,[17],inactive
